# Measured values taken from PubChem BioAssay (NCATS).
# Records with an inconclusive call do not appear. Calls of active or inactive are those of the source. Unless noted, calls come from the whole dose curve; as a rule, active = well fitted curve in the direction sought with a large enough effect; inconclusive = small, poorly fitted or top-dose-only effect, or another doubt; inactive = no such curve, though single readings can be large; an effect the other way counts as inactive or inconclusive.
# Key:
# [1] = qHTS profiling of the MIPE4 collection as inhibitors of Plasmodium falciparum (DD2) proliferation (AID 743345; call rule not given here); settings: P. falciparum Dd2 in erythrocytes, SYBR Green DNA, 72 h; at 28.5 µM (top of the series) unless noted
# How it was run: (§1)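 Parasite DNA was quantified by SYBR Green I fluorescence (ex 485, em 535 nm) after overnight lysis in saponin/Triton buffer at room temperature. Cultures at 0.3% parasitemia and 2.5% hematocrit were first exposed to compound for 72 h at 37 C; signals were normalised to artemisinin (0.29 uM) and vehicle wells.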
# [2] = High-throughput drug toxicity screening in the BPDCN cell line Gen2.2 (AID 1224824; call rule not given here;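 note: cells exposed to compounds for 48 h before reading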); settings: Gen2.2 BPDCN cells; at 45.8 µM (top of the series) unless noted
# How it was run: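 CellTiter-Glo luminescence after 48 h compound exposure of Gen2.2 cells; percent activity set with DMSO as 100% and bortezomib (9.2 uM final) as 0%. Cells seeded at 500 per well, RPMI + 10% FBS, 37 °C.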
# [3] = High-throughput drug toxicity screening in the BPDCN cell line Cal-1 (AID 1224825; call rule not given here); settings: Cal-1 BPDCN cell viability, qHTS; at 45.8 µM (top of the series) unless noted
# How it was run: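 CellTiter-Glo luminescence after 48 h compound exposure; percent activity scaled with DMSO as 100% and bortezomib (9.2 uM final) as 0%. Cal-1 cells seeded at 500/well in RPMI, 10% FBS, no phenol red.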
# [4] = qHTS assay for measurement of the activity of small molecule inhibitors on Zika virus induced Caspase-3 activity in human iPSC derived neural progenitor cells (hNPCs) (AID 1224857); note: % of control where 0% means no effect; nearly all actives have a fitted effect of over 65% in size
# How it was run: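 hNPCs seeded 350 cells/well, cultured 16–20 h; compounds added 1 h before ZIKV (2 FFU/cell), 37 C 6 h. Caspase-Glo 3/7 luminescence after 30 min RT; % inhibition from induction scaled to uninfected (0%) and infected (100%) wells.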
# [5] = qHTS assay for measurement of the activity of small molecule inhibitors on Zika virus induced Caspase-3 activity in human astrocytoma cells (AID 1224859);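 note: plate controls were ZIKV-infected untreated cells for no effect and uninfected cells for full effect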
# How it was run: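 Luminescence read-out (Caspase-Glo 3/7, 30 min RT) of caspase activity in SNB-19 cells infected 6 h with ZIKV, 2 FFU/cell, after 1 h compound pretreatment; % inhibition from induction normalised to uninfected (0%) and infected (100%) wells.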
# [6] = qHTS Screen of the MIPE 4.0 Collection Against Ewings Sarcoma (TC71) (AID 1259253); note: nearly all actives have a fitted effect of over 40% in size; note: potency is the fitted concentration of half-maximal effect
# How it was run: (§2)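 Dose series incubated 48 h with cells in RPMI plus 5% FBS, glutamine and penicillin/streptomycin; cell viability then quantified via CellTiter-Glo.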
# [7] = qHTS Screen of the MIPE 4.0 Collection Against Ewings Sarcoma (EW8) (AID 1259255); note: nearly all actives have a fitted effect of over 35% in size; note: potency is the fitted concentration of half-maximal effect;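 for viability: 100% = DMSO-treated cells and 0% = medium-only wells without cells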
# How it was run: as §2
# [8] = qHTS Screen of the MIPE 4.0 Collection Against Ewings Sarcoma (TC32) (AID 1259256); note: nearly all actives have a fitted effect of over 45% in size; note: potency is the fitted concentration of half-maximal effect
# How it was run: as §2
# [9] = qHTS assay to identify small molecule inhibitors of chordoma cells - UCH-1 (AID 1259355); note: % is set by controls: 0 for no effect and ±100 for the full control effect; nearly all actives have a fitted effect of over 55% in size
# How it was run: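 Screening used approved and investigational drugs in 15-point titration against 800 seeded cells per well. A fixed combination of auranofin with camptothecin, doxorubicin, rubitecan and topotecan followed compound addition, and growth was scored by CellTiter-Glo after 48hr.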
# [10] = qHTS assay to identify small molecule inhibitors of chordoma cells - UCH-2 (AID 1259356); note: % is set by controls: 0 for no effect and ±100 for the full control effect
# [11] = qHTS profiling of the MIPE4 collection as inhibitors of Plasmodium falciparum (3D7) proliferation (AID 743344; call rule not given here;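 note: scaled between DMSO vehicle wells and 0.29 µM artemisinin as full inhibition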); settings: P. falciparum 3D7 in erythrocytes, SYBR Green DNA fluorescence, 72 h; at 28.5 µM (top of the series) unless noted
# How it was run: as §1
# [12] = qHTS profiling of the MIPE4 collection as inhibitors of Plasmodium falciparum (DD2) proliferation (Rep 2) (AID 743346; call rule not given here); settings: P. falciparum Dd2 in erythrocytes, SYBR Green DNA, 72 h; at 28.5 µM (top of the series) unless noted
# How it was run: as §1
# [13] = qHTS profiling of the MIPE4 collection as inhibitors of Plasmodium falciparum (HB3) proliferation (AID 743347; call rule not given here;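 note: plate controls were DMSO vehicle wells for no effect and artemisinin wells for full effect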); settings: P. falciparum HB3 in erythrocytes, SYBR Green DNA, 72 h; at 28.5 µM (top of the series) unless noted
# How it was run: as §1
# [14] = qHTS Screen of the MIPE 4.0 Collection Against Ewings Sarcoma (RDES) (AID 1259252); note: nearly all actives have a fitted effect of over 35% in size; note: potency is the fitted concentration of half-maximal effect
# How it was run: as §2
# [15] = Identifying Small Molecule Inhibitors of Pancreatic Cancer Stem Cells (A2780, Spheroid) (AID 1259357); settings: A2780 spheroid viability;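 note: spheroids pre-formed over 14 days in stem cell medium on hydrogel; potency is the fitted concentration of half-maximal effect; compound exposure lasted 48 h before the ATP luminescence read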
# How it was run: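 Viability is scored by CellTiter-Glo luminescence 48 h after dosing, expressed as percent activity against vehicle and no-cell references. Spheroid formats rely on cells cultured 14 days in stem cell media beforehand.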
# [16] = Identifying Small Molecule Inhibitors of Pancreatic Cancer Stem Cells (SN12C, Adherent) (AID 1259358);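 note: potency is the fitted concentration of half-maximal effect; cell survival measured after 48 h of compound exposure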
# How it was run: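 Endpoint: ATP-based luminescence, 48 h drug exposure. Bortezomib at 9.2 uM final as full-kill control; DMSO vehicle as negative control; activity normalized between vehicle and cell-free wells.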
# [17] = Identifying Small Molecule Inhibitors of Pancreatic Cancer Stem Cells (Panc1, Spheroid) (AID 1259359); settings: Panc1 spheroid cancer stem cell viability;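 note: potency is the fitted concentration of half-maximal effect; compound exposure lasted 48 h before reading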
# How it was run: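 After a 4 h attachment period, compounds were pinned into wells and cultures held 48 h under standard incubator conditions. Viability was then measured as CellTiter-Glo luminescence following 10 min at room temperature.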
# [18] = Identifying Small Molecule Inhibitors of Pancreatic Cancer Stem Cells (Panc1, Adherent) (AID 1259362); settings: Potency: viability; note: potency is the fitted concentration of half-maximal effect
# How it was run: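 Adherent (2D) versus sphere (3D) formats; spheres generated 14 d in SCM beforehand. Compound transferred by pin tool after 4 h, 48 h incubation, CellTiter-Glo endpoint.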
SMILES,"parasite growth remaining, % of DMSO control (lower = more inhibition) [1]","cell viability, % of control (lower = more cytotoxic) [2]",viability (% of control) [3],Potency [4],Potency [5],Potency [6],Potency [7],Potency [8],Potency [9],outcome [10],"parasite growth, % of DMSO control [11]","parasite growth, % of control (lower = inhibition) [12] [%]","growth, % of control [13]",Potency [14],Potency [15],Potency [16],Potency [17],Potency [18]
CC[N+](CC)(CC)CCOc1cccc(OCC[N+](CC)(CC)CC)c1OCC[N+](CC)(CC)CC,104%,124%,111%,inactive,inactive,inactive,inactive,inactive,inactive,inactive,–,–,–,–,–,–,–,–
Nc1c2c(nc3ccccc13)CCCC2,15.1%,131%,101%,inactive,inactive,18.7 µM (active),18.7 µM (active),–,inactive,inactive,7.17%,10.3,20.2%,–,–,–,–,–
Cn1c(=O)c2[nH]cnc2n(C)c1=O,102%,123%,96.4%,inactive,inactive,inactive,–,–,inactive,inactive,–,–,–,–,–,–,–,–
CC(COc1ccccc1)N(CCCl)Cc1ccccc1 (stereo not drawn),26.2%,82.3%,45%,inactive,inactive,inactive,inactive,inactive,inactive,inactive,90.3%,–,–,–,–,–,–,–
CNCCCC12CCC(c3ccccc31)c1ccccc12,21.8%,8.38%,13.7%,inactive,inactive,–,18.7 µM (active),23.5 µM (active),inactive,inactive,16.9%,–,7.27%,–,–,–,–,–
NC(=O)NO,97.5%,4.63%,2.6%,inactive,inactive,5.9 µM (active),–,inactive,inactive,inactive,93.9%,95.5,96.8%,–,–,–,–,–
O=C(C1CCCCC1)N1CC(=O)N2CCc3ccccc3C2C1 (stereo not drawn),89.3%,246%,105%,inactive,inactive,–,inactive,inactive,inactive,inactive,61.4%,–,–,–,–,–,–,–
COc1cc2nc(N(C)CCCNC(=O)C3CCCO3)nc(N)c2cc1OC (stereo not drawn),88.3%,230%,115%,inactive,inactive,inactive,inactive,inactive,–,inactive,64%,–,67.3%,inactive,–,–,–,–
Cc1cc(C(C)(C)C)cc(C)c1CC1=NCCN1,–,20.6%,12.2%,inactive,inactive,inactive,inactive,inactive,–,inactive,–,17.1,–,–,–,–,–,–
CN1C2CCC1CC(OC(=O)C(CO)c1ccccc1)C2 (stereo not drawn),–,172%,113%,inactive,–,–,–,–,–,–,–,–,–,–,–,–,–,–
CS(=O)(=O)CCNCc1ccc(-c2ccc3ncnc(Nc4ccc(OCc5cccc(F)c5)c(Cl)c4)c3c2)o1,7.86%,4.7%,2.82%,inactive,inactive,2 µM (active),8.33 µM (active),13.2 µM (active),inactive,inactive,8.87%,51.8,13%,–,16.6 µM (active),418 nM (active),37.2 µM (active),20.9 µM (active)
Cc1cn([C@H]2C=C[C@@H](CO)O2)c(=O)[nH]c1=O,112% [at 57.5 µM],82.4% [at 92.2 µM],100% [at 92.2 µM],inactive,inactive,inactive,inactive,inactive,inactive,inactive,325% [at 57.5 µM],–,618% [at 57.5 µM],–,–,–,–,–
CC(C)NCC(O)COc1ccc(CCOCC2CC2)cc1 (stereo not drawn),89.8%,88.1%,97%,inactive,inactive,inactive,–,inactive,inactive,inactive,77%,–,57.9%,–,–,–,–,–
COc1ccc(C2CNC(=O)C2)cc1OC1CCCC1 (stereo not drawn),101%,170%,117%,inactive,inactive,inactive,inactive,inactive,inactive,inactive,109%,116,98.4%,–,–,–,–,–
O=C1N(c2ccccc2)c2ccccc2C1(Cc1ccncc1)Cc1ccncc1,86.2%,266%,130%,inactive,inactive,16.6 µM (active),inactive,inactive,inactive,inactive,105%,120,106%,–,–,–,–,–
N[C@@H](Cc1c[nH]c2ccc(O)cc12)C(=O)O,101%,126%,35.8%,inactive,inactive,inactive,inactive,–,inactive,inactive,101%,–,99.6%,–,–,–,–,–
NC(=O)OCC(COC(N)=O)c1ccccc1,97.8%,156%,96.1%,inactive,–,–,–,5.9 µM (active),inactive,inactive,97.2%,95.5,63.7%,–,–,–,–,–
OCCN(CCO)c1nc(N2CCCCC2)c2nc(N(CCO)CCO)nc(N3CCCCC3)c2n1,–,130%,95.3%,inactive,–,20.9 µM (active),–,–,–,inactive,–,36.9,–,–,–,–,–,–
COc1ccccc1N1CCN(CC(O)COc2cccc3ccccc23)CC1 (stereo not drawn),98.8%,156%,112%,inactive,–,16.6 µM (active),inactive,–,–,inactive,64.9%,65.8,74.7%,–,–,–,–,–
Nc1nc2c(ncn2COC(CO)CO)c(=O)[nH]1,92.5%,5.03%,3.13%,inactive,–,23.5 µM (active),–,inactive,inactive,inactive,91.1%,84.9,49%,26.4 µM (active),–,–,–,–
